An excerpt weighted towards active compounds, which were near 2.3% of everything screened.
PLCg1 inh = PLC-gamma1 (human) inhibition, primary screen. P19174. purified PLC-gamma1, fluorogenic substrate, fluorescence. inhibition, % at 12.2 µM. actives 0.84% (n = 370,000); in the data active = inhibition above about 9.5%
LEDGF integ inh = blocks HIV-1 LEDGF/p75-dependent DNA integration; actives 0.64% (n = 370,000); TR-FRET IN-LEDGF/p75 DNA integration, Eu/Cy5; inhibition, % at 3.7 µM;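 active = inhibition above the screen-wide mean plus 3 SD, cut at about 13% in these data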;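 also: signal is the Cy5 over europium emission ratio at 671 and 618 nm; 0% = plate median of compound wells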
UHRF1 MBD2 ctr = human UHRF1 methylated DNA binding inhibitors. inhibition, % at 4.4 µM. UHRF1 binding to methylated oligo, TR-FRET. actives 0.75% (n = 370,000). AID 687016; in the data active = inhibition above about 21%;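 also: UHRF1 SRA domain binding a hemimethylated CpG hairpin DNA probe; 0% = median of test compound wells and 100% = reference inhibitor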
MBD2 inh = inhibitors of human MBD2 binding to methylated oligonucleotide | TR-FRET | AID 686964 | actives 0.31% (n = 370,000) | inhibition, % at 4.4 µM; in the data active = inhibition above about 13%
PLCb3 inh = PLC-beta3 (human) inhibition, primary screen | Purified PLC-beta3, fluorogenic substrate, fluorescence | inhibition, % at 12.2 µM | actives 0.18% (n = 370,000) | AID 720704;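 also: 0% = median of compound wells on plate and 100% = full blocker control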
Target sequence (Q01970 whole entry, looked up): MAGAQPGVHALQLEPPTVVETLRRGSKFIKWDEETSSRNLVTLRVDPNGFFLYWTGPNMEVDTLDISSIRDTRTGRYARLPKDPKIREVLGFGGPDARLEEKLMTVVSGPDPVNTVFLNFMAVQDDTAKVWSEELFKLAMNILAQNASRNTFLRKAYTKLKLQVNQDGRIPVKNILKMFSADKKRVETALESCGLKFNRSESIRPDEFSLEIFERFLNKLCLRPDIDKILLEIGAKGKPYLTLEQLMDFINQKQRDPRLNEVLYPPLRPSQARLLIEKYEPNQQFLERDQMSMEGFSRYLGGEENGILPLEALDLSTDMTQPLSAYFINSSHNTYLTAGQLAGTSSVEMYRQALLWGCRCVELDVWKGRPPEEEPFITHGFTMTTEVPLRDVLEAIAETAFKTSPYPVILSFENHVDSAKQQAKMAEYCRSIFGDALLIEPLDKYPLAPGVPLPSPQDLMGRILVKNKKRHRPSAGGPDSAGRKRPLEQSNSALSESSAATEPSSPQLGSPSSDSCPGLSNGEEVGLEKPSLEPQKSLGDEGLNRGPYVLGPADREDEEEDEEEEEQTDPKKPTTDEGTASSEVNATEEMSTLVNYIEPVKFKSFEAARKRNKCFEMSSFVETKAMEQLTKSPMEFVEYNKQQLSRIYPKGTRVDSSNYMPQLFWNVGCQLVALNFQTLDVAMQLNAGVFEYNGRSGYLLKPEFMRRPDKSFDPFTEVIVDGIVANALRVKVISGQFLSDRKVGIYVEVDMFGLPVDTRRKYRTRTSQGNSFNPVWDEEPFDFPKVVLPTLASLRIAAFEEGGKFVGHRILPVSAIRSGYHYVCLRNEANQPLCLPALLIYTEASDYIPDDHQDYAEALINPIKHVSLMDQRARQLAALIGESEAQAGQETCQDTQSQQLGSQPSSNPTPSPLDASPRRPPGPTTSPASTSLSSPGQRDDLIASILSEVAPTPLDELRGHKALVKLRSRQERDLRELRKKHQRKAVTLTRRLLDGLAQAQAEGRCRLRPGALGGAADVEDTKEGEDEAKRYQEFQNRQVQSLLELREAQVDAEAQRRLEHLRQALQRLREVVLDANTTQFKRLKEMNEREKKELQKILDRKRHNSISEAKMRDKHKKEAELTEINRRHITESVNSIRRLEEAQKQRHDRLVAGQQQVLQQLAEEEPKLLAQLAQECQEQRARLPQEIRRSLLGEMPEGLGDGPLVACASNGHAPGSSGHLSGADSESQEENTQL
PLCg1 ctr = counter-screen for PLC-beta3 inhibitors: inhibitors of human PLC-gamma1. actives 3.1% (n = 3,300). inhibition, % at 12.3 µM. shares compounds with PLCg1 inh. AID 743258. purified PLC-gamma1, fluorogenic substrate, fluorescence; in the data active = inhibition above about 9.5%
PLCbeta3 conf = confirmation of human PLC-beta3 inhibitors; inhibition, % at 12.3 µM; actives 1% (n = 3,300); shares compounds with PLCg1 inh; purified PLC-beta3, fluorogenic substrate fluorescence
Numbers without * were called inactive. Rule as the data show it, unless noted: active = inhibition above about 11%; inactive = the rest.

`Cc1cc(N2CCC[C@@H]2C)nc2ccccc12` gave PLCg1 inh 5.6, LEDGF integ inh -1.5, UHRF1 MBD2 ctr 1.3, MBD2 inh 6.2 and PLCb3 inh -8.3.
Cc1nn(-c2ccc(Cl)c(Cl)c2Cl)c(=O)c2ccccc12 was read as PLCg1 inh 10.6*, LEDGF integ inh 6.4, UHRF1 MBD2 ctr 5.2, MBD2 inh 1.2, PLCb3 inh 4.7, PLCg1 ctr 2.1 and PLCbeta3 conf 3.7.
Screening COc1cc(-c2noc(CCC(=O)Nc3cccnc3)n2)cc(OC)c1OC returned PLCg1 inh 3.7, LEDGF integ inh -0.9, UHRF1 MBD2 ctr 0.8, MBD2 inh 2.3, PLCb3 inh 12.7*, PLCg1 ctr -0.6 and PLCbeta3 conf 2.1.
Screening COC(=O)[C@@H]1CC[C@@](C)(c2ccc(OC)cc2)C1(C)C returned PLCg1 inh 14.1*, LEDGF integ inh -0.4, UHRF1 MBD2 ctr 5.9, MBD2 inh 3.5, PLCb3 inh 8.4, PLCg1 ctr -5.9 and PLCbeta3 conf -2.3.
For O=C(NC1CCC1)c1ccc(C#Cc2cccc(F)c2)cn1 the results were PLCg1 inh 0.7, LEDGF integ inh 4.9, UHRF1 MBD2 ctr 17.3, MBD2 inh 6.7 and PLCb3 inh -3.4.
Screening O=C(c1ccc(Cl)cc1)N1CCN(c2ccc([N+](=O)[O-])c(NCc3cccnc3)c2)CC1 returned PLCg1 inh 1.4, LEDGF integ inh -5.0, UHRF1 MBD2 ctr -6.0, MBD2 inh -5.3 and PLCb3 inh 3.1.
`Nc1nccc2c1ncn2C1OC(CO)C(O)C1O` (centres undefined) gave PLCg1 inh 12.4*, LEDGF integ inh 3.3, UHRF1 MBD2 ctr 4.1, MBD2 inh 3.1, PLCb3 inh 12.4*, PLCg1 ctr -2.2 and PLCbeta3 conf -0.5.
CCn1c(CNC(=O)COc2ccc(C(C)C)cc2)nnc1SCC(=O)Nc1ccc(F)cc1 was read as PLCg1 inh 1.6, LEDGF integ inh 0.5, UHRF1 MBD2 ctr -2.1, MBD2 inh -0.9 and PLCb3 inh 1.9.
Screening Cc1ccc(-c2c3c(nc4sc(C(N)=O)c(N)c24)CCCC3)o1 returned PLCg1 inh -88.1, LEDGF integ inh 0.5, UHRF1 MBD2 ctr -3.5, MBD2 inh -5.4 and PLCb3 inh -101.5.
C=CCC[C@@H](Cc1ccc(F)cc1)C(=O)OC[C@@H](NC(=O)[C@@H](CC=C)CC(=O)N[C@H](CO)Cc1ccccc1)C(C)(C)C was read as PLCg1 inh 10.7*, LEDGF integ inh -0.7, UHRF1 MBD2 ctr -2.3, MBD2 inh -1.2, PLCb3 inh 8.5, PLCg1 ctr -3.8 and PLCbeta3 conf 4.5.
For CCOC(=O)[C@]12CCCCC/C=C\1N(Cc1ccc(OC)cc1)C(=O)[C@H]2CC(=O)NCCCOC the results were PLCg1 inh -0.9, LEDGF integ inh 2.4, UHRF1 MBD2 ctr 0.5, MBD2 inh -1.6 and PLCb3 inh 4.4.
Screening CCOc1ccc(-c2nc(CSCC(=O)NC3CCC3)c(C)o2)cc1 returned PLCg1 inh -2.1, LEDGF integ inh -0.9, UHRF1 MBD2 ctr -1.1, MBD2 inh -1.9 and PLCb3 inh -3.2.
CCOC(=O)[C@]12CCCCC/C=C\1N(CCc1ccc(Cl)cc1)C(=O)[C@H]2CC(=O)NCC12CC3CC(CC(C3)C1)C2 was read as PLCg1 inh -1.5, LEDGF integ inh 3.0, UHRF1 MBD2 ctr -0.8, MBD2 inh 2.0 and PLCb3 inh 2.2.
Screening O=S(=O)(c1ccc(F)c(F)c1)N1CCN(Cc2ccc3c(c2)OCO3)CC1 returned PLCg1 inh 11.5*, LEDGF integ inh -1.7, UHRF1 MBD2 ctr 3.9, MBD2 inh 5.3, PLCb3 inh 4.2, PLCg1 ctr -0.3 and PLCbeta3 conf 0.0.
Screening C=CCn1c(SCC(=O)Nc2cccnc2Cl)nnc1-c1ccc(Cl)cc1 returned PLCg1 inh 0.5, LEDGF integ inh -0.9, UHRF1 MBD2 ctr -1.1, MBD2 inh -1.6 and PLCb3 inh 0.2.
For O=C(O)CC(NC(=O)C12CC3CC(CC(C3)C1)C2)c1cc([N+](=O)[O-])ccc1Cl (centres undefined) the results were PLCg1 inh 13.1*, LEDGF integ inh 6.0, UHRF1 MBD2 ctr 3.7, MBD2 inh 0.4, PLCb3 inh 6.1, PLCg1 ctr -5.0 and PLCbeta3 conf -3.9.
C[C@H]1[C@H](N)CC[C@@]23CCCN2C(=O)CCC[C@@H]13 was read as PLCg1 inh 0.1, LEDGF integ inh 5.3, UHRF1 MBD2 ctr 0.9, MBD2 inh 7.5 and PLCb3 inh 0.7.
For CC(C)(C)n1nnnc1C(c1ccc(F)cc1)N(Cc1ccc(F)cc1)Cc1ccco1 (centres undefined) the results were PLCg1 inh 0.6, LEDGF integ inh 3.9, UHRF1 MBD2 ctr 0.5, MBD2 inh -3.6 and PLCb3 inh 2.9.
`CC(C)(C)OC(=O)[C@H](Cc1ccccc1)NC(=O)c1nc[nH]c1C(=O)NCc1ccccc1` gave PLCg1 inh 0.8, LEDGF integ inh 0.6, UHRF1 MBD2 ctr -2.1, MBD2 inh -1.4 and PLCb3 inh 4.9.
For Nn1c(SCc2ccc([N+](=O)[O-])cc2)nnc1-c1n[nH]c2c1CCC2 the results were PLCg1 inh -0.5, LEDGF integ inh 0.5, UHRF1 MBD2 ctr -0.1, MBD2 inh -2.2 and PLCb3 inh 2.3.
For COC1CCCCC1Nc1cc(C)ccc1C (centres undefined) the results were PLCg1 inh 9.5*, LEDGF integ inh 4.2, UHRF1 MBD2 ctr 3.0, MBD2 inh 2.4, PLCb3 inh 3.7, PLCg1 ctr -0.8 and PLCbeta3 conf -1.2.
For O=c1c2ccccc2[nH]c(=S)n1CCCN1CCOCC1 the results were PLCg1 inh 8.8, LEDGF integ inh 0.5, UHRF1 MBD2 ctr 6.6, MBD2 inh 8.5 and PLCb3 inh 5.0.
Cc1ccc(C(=O)NCCCN2CCOCC2)cc1S(=O)(=O)N1CCOCC1 was read as PLCg1 inh 10.2*, LEDGF integ inh 4.5, UHRF1 MBD2 ctr 3.1, MBD2 inh 4.2, PLCb3 inh -1.1, PLCg1 ctr -6.9 and PLCbeta3 conf -2.4.
CC(C)Oc1ccc(C(=O)Nc2ccc(NC(=O)c3ccco3)c(Cl)c2)cc1 was read as PLCg1 inh -2.0, LEDGF integ inh 1.9, UHRF1 MBD2 ctr 0.7, MBD2 inh 1.0, PLCb3 inh 15.0*, PLCg1 ctr -23.4 and PLCbeta3 conf -1.5.
`C=CC[C@@H](CC(=O)N[C@@H](CO)Cc1ccccc1)C(=O)N[C@H](COC(=O)[C@@H](CC=C)Cc1ccc(F)cc1)C(C)(C)C` gave PLCg1 inh 0.0, LEDGF integ inh -0.8, UHRF1 MBD2 ctr -1.0, MBD2 inh -5.3 and PLCb3 inh 3.5.
